Bioassay records as filed in PubChem BioAssay.
JMJD2A Tudor – blocks the human JMJD2A Tudor domain; AlphaScreen JMJD2A-Tudor / H3K4me3 peptide binding; O75164; hit rate 4.4% among 390,000; Potency, µM (titrated, usually from 114 µM), inactives show top-dose activity change, negative = inhibition, hits mostly inhibitors; further: on the % scale 0 is the no-effect control and ±100 the full control effect; nearly all actives have a fitted effect of over 50% in size
HP1b chromo inh – HP1-beta chromodomain-methylated histone interaction inhibition. P83916. AlphaScreen HP1-beta / biotin-H3K9me3 peptide binding. Potency, µM (top dose mostly 114 µM), inactives show at the highest dose activity change, negative = inhibition, actives largely listed as inhibitors. hit rate 0.56% among 390,000. AID 540317; further: nearly all actives have a fitted effect of over 70% in size
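Compound inhibition of the preformed complex between 50 nM HP1-beta and 50 nM biotinylated H3K9me3 peptide was read by AlphaScreen. Buffer was PBS pH 7.4 with 0.01% Tween-20. Incubations ran 30 min at room temperature, with 10 ug/mL donor/acceptor beads.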
BAZ2B block – blocks human BAZ2B. AlphaScreen BAZ2B-H3K14Ac peptide displacement. AID 504333. Q9UIF8. hit rate 4.4% among 360,000. Potency, µM (titrated, usually from 114 µM), for inactives: at the highest dose activity change, negative = inhibition, actives largely listed as inhibitors; further: on the % scale 0 is the no-effect control and ±100 the full control effect; nearly all actives have a fitted effect of over 60% in size
Target sequence (Q9UIF8 whole entry, looked up): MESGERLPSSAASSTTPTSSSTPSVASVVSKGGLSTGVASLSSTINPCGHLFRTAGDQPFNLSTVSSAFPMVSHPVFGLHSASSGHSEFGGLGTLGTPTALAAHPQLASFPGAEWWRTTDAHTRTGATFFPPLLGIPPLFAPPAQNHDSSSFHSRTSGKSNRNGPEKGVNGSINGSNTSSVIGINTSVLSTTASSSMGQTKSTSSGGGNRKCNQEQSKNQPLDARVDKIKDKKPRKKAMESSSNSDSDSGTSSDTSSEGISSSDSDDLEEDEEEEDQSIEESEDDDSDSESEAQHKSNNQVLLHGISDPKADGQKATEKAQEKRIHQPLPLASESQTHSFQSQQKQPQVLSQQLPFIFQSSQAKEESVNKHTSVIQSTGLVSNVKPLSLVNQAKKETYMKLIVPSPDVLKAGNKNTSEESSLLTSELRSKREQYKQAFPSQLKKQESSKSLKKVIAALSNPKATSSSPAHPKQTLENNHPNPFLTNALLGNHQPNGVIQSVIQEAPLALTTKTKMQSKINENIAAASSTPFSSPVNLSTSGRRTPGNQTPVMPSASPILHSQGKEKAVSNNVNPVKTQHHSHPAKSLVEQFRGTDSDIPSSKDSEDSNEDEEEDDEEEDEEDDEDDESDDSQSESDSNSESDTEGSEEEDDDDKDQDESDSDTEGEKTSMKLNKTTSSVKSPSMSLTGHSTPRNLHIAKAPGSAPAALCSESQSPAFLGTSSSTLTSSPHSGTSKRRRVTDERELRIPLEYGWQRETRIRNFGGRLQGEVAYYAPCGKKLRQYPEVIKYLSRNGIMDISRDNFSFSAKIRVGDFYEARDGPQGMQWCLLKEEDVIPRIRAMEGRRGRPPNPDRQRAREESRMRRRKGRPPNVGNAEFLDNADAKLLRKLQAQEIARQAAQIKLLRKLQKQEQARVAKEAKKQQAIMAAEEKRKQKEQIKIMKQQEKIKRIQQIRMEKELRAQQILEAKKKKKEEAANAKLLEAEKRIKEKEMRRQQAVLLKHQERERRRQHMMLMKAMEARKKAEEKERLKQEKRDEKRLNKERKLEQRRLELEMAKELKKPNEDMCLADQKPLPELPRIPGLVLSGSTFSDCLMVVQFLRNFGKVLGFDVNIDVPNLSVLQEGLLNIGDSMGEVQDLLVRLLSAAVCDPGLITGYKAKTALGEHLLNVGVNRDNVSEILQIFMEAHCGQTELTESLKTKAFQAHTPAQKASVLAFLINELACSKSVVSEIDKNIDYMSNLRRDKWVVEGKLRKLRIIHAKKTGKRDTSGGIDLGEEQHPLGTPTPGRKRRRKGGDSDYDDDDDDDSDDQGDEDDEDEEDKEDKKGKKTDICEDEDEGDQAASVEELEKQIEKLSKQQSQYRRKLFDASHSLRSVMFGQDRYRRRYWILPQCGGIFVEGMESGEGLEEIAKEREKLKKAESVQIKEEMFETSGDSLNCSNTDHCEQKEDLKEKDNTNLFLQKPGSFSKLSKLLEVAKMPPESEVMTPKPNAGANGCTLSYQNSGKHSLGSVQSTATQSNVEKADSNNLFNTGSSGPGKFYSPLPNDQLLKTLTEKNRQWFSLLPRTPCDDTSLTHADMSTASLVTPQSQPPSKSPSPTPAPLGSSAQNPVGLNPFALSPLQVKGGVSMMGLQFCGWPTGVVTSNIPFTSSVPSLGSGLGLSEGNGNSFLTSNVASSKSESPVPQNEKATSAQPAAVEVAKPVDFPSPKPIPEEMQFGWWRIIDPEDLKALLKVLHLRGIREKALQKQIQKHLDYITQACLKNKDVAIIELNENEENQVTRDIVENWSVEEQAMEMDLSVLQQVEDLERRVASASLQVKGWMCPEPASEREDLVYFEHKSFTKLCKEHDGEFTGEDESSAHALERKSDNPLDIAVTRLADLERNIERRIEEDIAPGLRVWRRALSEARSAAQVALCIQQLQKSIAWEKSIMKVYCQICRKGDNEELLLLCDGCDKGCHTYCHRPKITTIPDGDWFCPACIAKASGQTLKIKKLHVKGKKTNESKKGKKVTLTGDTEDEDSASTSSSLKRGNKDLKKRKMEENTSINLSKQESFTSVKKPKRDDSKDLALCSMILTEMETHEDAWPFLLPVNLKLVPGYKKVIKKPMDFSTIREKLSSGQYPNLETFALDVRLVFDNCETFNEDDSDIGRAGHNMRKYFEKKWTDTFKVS
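Protein-peptide AlphaScreen: BAZ2B 50 nM, b-H3K14Ac 50 nM, 1x PBS pH 7.4 + 0.01% Tween-20. Preincubation 30 min RT; cpd 30 min RT (top 110 uM); beads 20 min RT, light-protected.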
L3MBTL1 inh – blocks human L3MBTL1; Q9Y468; AlphaScreen L3MBTL1–H3K9me1 peptide binding; Potency, µM (doses to about 57.1 µM), for the others: at the top dose activity, negative = inhibition, usual class: inhibitors; hit rate 0.66% among 230,000; AID 485360; further: on the % scale 0 is the no-effect control and ±100 the full control effect; nearly all actives have a fitted effect of over 60% in size
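First, the protein-peptide complex forms for 30 min at room temperature (L3MBTL1 50 nM, biotinylated H3K9me1 peptide 75 nM). Next, compounds are pin-transferred and incubated 30 min. Finally, AlphaScreen beads are added and read after 30 min.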
Sfp PPTase inh – inhibitors of Bacillus subtilis Sfp phosphopantetheinyl transferase; Biochemical Sfp PPTase activity, qHTS; AID 1490; Q9F4F7; hit rate 3.5% among 310,000; Potency, µM, without a hit: largest response in the series, negative = inhibition, actives largely listed as inhibitors;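 further: the enzyme is Sfp with the accession as filed and its product quenches rhodamine fluorescence; 0% = enzyme reaction without inhibitor and -100% = no enzyme wells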
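Fluorescence-quenching assay with 15 nM Sfp, 5 uM rhodamine-CoA and 12.5 uM BHQ-2-labelled ybbR peptide in pH 7.6 Hepes/MgCl2 buffer. Enzyme was pre-incubated with compound for 15 min at room temperature. Rate was taken from the 30-min fluorescence change (525/598 nm).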
G9a block – inhibitors of human histone lysine methyltransferase G9a | Potency, µM (series often up to 102 µM), without a hit: at the top dose activity, negative = inhibition, usual class: inhibitors | G9a H3K9 monomethylation, AlphaScreen, 2 h | Q96KQ7 | hit rate 8.8% among 350,000 | AID 504332; further: on the % scale 0 is the no-effect control and ±100 the full control effect; nearly all actives have a fitted effect of over 75% in size
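Readings reflect AlphaScreen signal from monomethyl-H3K9 antibody detection. HMT at 20 nM; substrate b-H3K9 500 nM; cofactor SAM 20 uM; 2 h RT reaction; compounds tested as titrations in qHTS with 15 min preincubation.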
* = called active by the depositor; u = inconclusive; x = no result shown; ! = not active in a repeat; [ ] = remark or other dose. Sampled rows, rich in hits. Any-hit rate of the full collection: about 12%. The call rests on the fitted dose curve; in most records, active means well fitted curve in the direction sought with a large enough effect; inconclusive means small, poorly fitted or top-dose-only effect, or another doubt; inactive means no such curve, though single readings can be large; an effect the other way counts as inactive or inconclusive. Potency means the concentration at half of the fitted maximal effect.

SMILES	JMJD2A Tudor	HP1b chromo inh	BAZ2B block	L3MBTL1 inh	Sfp PPTase inh	G9a block
O=c1[nH]c2cc3c(cc2cc1CN(Cc1nnnn1CC1CCCO1)C1CCCC1)OCO3 (stereo not given)	-4%	14%	-8%	-7%	0%	13µM*
Cc1ccc(C2=NN(CC(=O)O)C(=O)CC2)cc1	-17%	2%	-3%	x	8%	45µM*
O=S(=O)(Nc1ccc(N2CCOCC2)cc1)c1ccccc1	-5%	14%	6%	x	6%	u
O=c1[nH]c(/C=C/c2ccc(Cl)cc2Cl)c([N+](=O)[O-])c(=O)[nH]1	-21%	6%	56µM*	-8%	15%	u
N#Cc1ccccc1OCc1cn(CC(=O)c2ccc(O)cc2)nn1	20µM*	3%	x	x	x	x
CCOC(=O)C1(Cc2cccc(F)c2)CCN(Cc2cnn(CC)c2)CC1	5%[11.4 µM]	26%	4%	2%	21%	11%
COc1ccc(-c2[nH]c(-c3ccc(F)cc3)nc2SCC(=O)NCc2ccco2)cc1OC	-23%	31%	5%	2%	-11%	89µM*
Cc1sc2c(c1C)c(=O)n(-c1cccc(C(F)(F)F)c1)c(=O)n2Cc1ccccc1C#N	-14%	50%	33%	x	x	24%[59 µM]
Cc1[nH][nH]c(=O)c1C(c1cc2c(cc1Br)OCO2)c1c(C)[nH][nH]c1=O	-2%[11.4 µM]	27%	-4%	x	-23%	50µM*
CCC(C)Sc1ccc(-c2nc3ccc(C)cn3c2NCc2ccccc2)cc1OC (stereo not given)	u	0%	u	-7%	x	4%[2.33 µM]
COc1ccc(Cl)cc1NC(=O)CN1Cc2ccccc2C1=O	-10%	26%	-3%	x	x	-12%[59 µM]
Cc1cc(=O)[nH]c(N/N=C/c2c(F)c(F)c(F)c(F)c2F)n1	15%	31%	u	x	u	-1%
Cc1ccc(NC(=O)c2cc3ccccn3n2)cc1F	-3%	37%	7%	x	x	5%[59 µM]
O=C(NCCc1ccc(Cl)cc1)c1ccc(CSCc2ccccc2Cl)o1	3%	69%	18%	x	x	27%[59 µM]
COc1ccc(CN2CCC(N3CC(C)OC(C)C3)CC2)c(OC)c1 (stereo not given)	0.79µM*	40µM*	32µM*	x	-25%	8.9µM*
O=S(=O)(c1ccccc1)N1N=C(c2ccc(Br)cc2)CC1c1ccco1 (stereo not given)	16µM*	-1%	-17%	x	-8%	u
CNC(=O)c1ccc(CSc2nc3cccnc3n2Cc2cccc(F)c2)cc1	-10%	19%	-27%	x	x	-21%[59 µM]
COc1cccc(OC)c1C(=O)NC1C(=O)N2C1SC(C)(C)C2C(=O)O (stereo not given)	x	x	x	x	15%	-5%[2.33 µM]
O=C(O)CSc1nnc(COc2ccc(Br)cc2)n1-c1ccccc1	-16%	28%	-7%	9%[2.29 µM]	13%	21%[0.501 µM]
Cc1cc2c(s1)c1cnn(Cc3cccc(Cl)c3)c(=O)c1n2C	-32%	x	x	x	x	x
COc1ccc(C2C(C(=O)Nc3ccccc3)=C(C)Nc3nc(-c4ccccc4Cl)nn32)cc1OC (stereo not given)	-15%	16%	-3%	x	x	u
CCN1C(=O)/C(=C/c2ccc(C)s2)NC1=S	-26%	26%	-34%	x	7%	13µM*
Cc1ccc(NC(=S)c2ccncc2)c(C)c1	0%	52%	u	x	19%	79µM*
C[C@@H]1CCC[C@]2(C)CCCC[C@@]12O	x	x	x	x	1%	x
CC(NCCC(c1ccccc1)c1ccccc1)c1ccccc1 (stereo not given)	-6%	41%	-14%	-7%	25µM*!	u
SMILES	JMJD2A Tudor	HP1b chromo inh	BAZ2B block	L3MBTL1 inh	Sfp PPTase inh	G9a block
Cc1ccc(NC(=O)CNC(=O)OCc2ccccc2)cc1C	56µM*	-3%	-4%	2%	1%	9%
O=S(=O)(c1ccccc1)N1CCN(C(=S)Nc2ccccc2Cl)CC1	-20%	13%	-17%	x	-10%	x
CCOc1ccc(C(=O)Nc2cccc(C(=O)OCc3cc(=O)n4cc(C)sc4n3)c2)cc1	4%	26%	-10%	x	x	0%[12.7 µM]
Cc1sc(NC(=O)c2cccs2)c(C(N)=O)c1C	-21%	u	-6%	2%	40µM*	4µM*
Cc1c(NS(=O)(=O)c2cccc(C(=O)NCc3ccco3)c2)c(=O)n(-c2ccccc2)n1C	63µM*	-36%	x	x	x	x
O=C(COC(=O)COc1ccc(Br)cc1)NNC(=O)c1ccccc1	-10%	37%	x	-2%	x	x
O=C(NC1CCCCC1)c1csnn1	-6%	35%	x	x	x	x
O=C(O)c1cccc(Cn2c(Cl)c(/C=N/NC(=O)c3ccccc3)sc2=O)c1	-2%	41%	-29%	-4%	12%	31%[0.501 µM]
O=C(c1ccco1)[C@@H]1[C@@H]2C(=O)N(c3ccc(Br)cc3)C(=O)[C@@H]2C2c3ccccc3C=CN21 (stereo not given in full)	u	-21%	u	-12%	-26%	-2%[2.33 µM]
Cc1ccc(C2C(C(=O)c3cc4ccccc4o3)=C(O)C(=O)N2CCN2CCOCC2)cc1 (stereo not given)	u	4%[57 µM]	-29%	x	6%	40µM*
Cc1c(NC(=S)N/N=C/c2ccc([N+](=O)[O-])cc2O)c(=O)n(-c2ccccc2)n1C	45µM*	29%	14µM*	x	31%	2%
NCCCN(Cc1ccc(Cl)cc1)c1ccc(Br)cn1	-15%	20%	x	x	x	x
Cc1ccc2cc(C3CC(c4ccco4)=NN3S(=O)(=O)c3ccccc3)c(Cl)nc2c1 (stereo not given)	-23%	18%	-38%	-3%	19%	50µM*
COc1cc(OC)cc(C(=O)NCCNC(=O)c2ccco2)c1	-8%	27%	-1%	0%[11.4 µM]	-3%	-3%[59 µM]
COC(=O)N1CCC2(CCN(C(=O)Nc3ccc(OC)cc3)CC2)CC1	x	x	x	x	21%	2%[12.7 µM]
CC(=O)N/N=C(\C)CC(=O)Nc1ccc2c(c1)OCCO2	-15%	13%	-38%	0%	1%	45µM*
COC(=O)c1c(-c2cccs2)csc1NC(=O)c1ccc(Cl)cc1	-29%	19%	-20%	x	x	2.2µM*
CC(=O)c1ccc(C2C=CC(Oc3ccc(F)cc3C)C(CO)O2)cc1 (stereo not given)	x	x	x	x	-5%	x
O=C(CN1CCOCC1)Nc1ccc(Oc2ccc(NC(=O)CN3CCOCC3)cc2)cc1	-4%	24%	-3%	-9%[11.4 µM]	13%	11µM*
COc1cccc(C(=O)CSc2nnc(CNS(C)(=O)=O)n2-c2ccc(C)cc2)c1	18µM*	u	-24%	-2%	-27%	18µM*
Cc1ccc(/C=N/NC(=O)c2ccco2)cc1	-11%	33%	-3%	12%	-2%	x
CCN1CCN(c2ccc(S(=O)(=O)N3CCCCC3)cc2NC(=O)COc2ccc(Cl)cc2)CC1	u	-19%	u	-9%	x	5µM*
